From the supplement of paper PMC11732987, “Enantioselective OTUD7B fragment discovery through chemoproteomics screening and high-throughput optimisation” (Communications Chemistry, 2025)
Values without a mark were called inactive.

Assays:
Assay in all cases: log2 ratio of Biotin-Ahx-Ub-VS probe labelling (fragment/DMSO); higher = less target engagement (more negative = stronger competition), active = hit call of the paper (q ≤ 0.05, log2 ratio ≤ -1)
Conditions in all cases: compound concentration: 200 uM; treatment time: 3 h
[1] = biological target: T1, USP19 (UniProt O94966)
T1 sequence (whole entry): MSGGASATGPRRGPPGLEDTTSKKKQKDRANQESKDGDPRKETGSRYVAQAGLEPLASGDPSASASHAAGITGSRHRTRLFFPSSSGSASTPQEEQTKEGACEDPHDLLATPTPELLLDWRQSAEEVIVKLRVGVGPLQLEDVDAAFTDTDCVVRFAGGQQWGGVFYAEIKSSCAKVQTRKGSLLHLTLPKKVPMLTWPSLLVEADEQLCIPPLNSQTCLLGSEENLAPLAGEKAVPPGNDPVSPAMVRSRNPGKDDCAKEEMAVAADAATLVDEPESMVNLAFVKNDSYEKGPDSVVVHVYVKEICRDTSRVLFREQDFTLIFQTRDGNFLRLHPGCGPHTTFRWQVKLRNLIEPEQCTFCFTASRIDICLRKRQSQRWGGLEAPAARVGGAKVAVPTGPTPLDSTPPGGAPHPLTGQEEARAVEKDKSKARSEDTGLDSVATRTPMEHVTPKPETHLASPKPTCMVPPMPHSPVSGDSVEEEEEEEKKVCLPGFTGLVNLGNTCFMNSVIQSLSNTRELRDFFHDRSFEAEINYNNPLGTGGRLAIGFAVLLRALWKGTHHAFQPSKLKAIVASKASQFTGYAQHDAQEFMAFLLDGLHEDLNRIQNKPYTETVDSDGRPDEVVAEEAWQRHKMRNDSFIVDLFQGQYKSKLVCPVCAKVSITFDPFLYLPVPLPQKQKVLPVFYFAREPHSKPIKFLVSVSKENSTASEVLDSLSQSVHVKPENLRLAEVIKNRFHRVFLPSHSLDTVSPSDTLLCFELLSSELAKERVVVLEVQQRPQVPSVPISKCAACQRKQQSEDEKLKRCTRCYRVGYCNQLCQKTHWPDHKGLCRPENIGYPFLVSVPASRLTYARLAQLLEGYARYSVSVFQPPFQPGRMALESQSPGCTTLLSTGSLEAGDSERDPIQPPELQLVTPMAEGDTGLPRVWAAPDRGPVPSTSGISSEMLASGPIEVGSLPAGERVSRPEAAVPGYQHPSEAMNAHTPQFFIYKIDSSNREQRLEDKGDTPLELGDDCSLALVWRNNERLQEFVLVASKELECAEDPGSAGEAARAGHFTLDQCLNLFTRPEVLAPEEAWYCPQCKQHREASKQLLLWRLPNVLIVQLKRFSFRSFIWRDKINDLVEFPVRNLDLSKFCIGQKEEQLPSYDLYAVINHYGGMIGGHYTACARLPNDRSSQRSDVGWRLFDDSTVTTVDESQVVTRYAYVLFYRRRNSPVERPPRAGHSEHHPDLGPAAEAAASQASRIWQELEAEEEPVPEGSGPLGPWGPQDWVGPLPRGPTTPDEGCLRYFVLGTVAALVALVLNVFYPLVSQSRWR
Outline: (§1)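 Triplicate samples of HEK293T lysate, 495 µg each, received fragment at 200 µM or vehicle for 3 h, followed by Biotin-Ahx-Ub-VS (0.5 µM final) for 1 h. After NeutrAvidin enrichment of labelled DUBs and LysC/trypsin digestion, peptides were run by diaPASEF LC-MS/MS. The values are average log2 fragment/vehicle ratios from global-median-normalised Spectronaut label-free quantities, tested by unpaired t-test on proteins having ≥2 unique peptides.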

[2] = biological target: USP24 (UniProt Q9UPU5)
Outline: as §1

[3] = biological target: T2, USP25 (UniProt Q9UHP3)
T2 sequence (whole entry): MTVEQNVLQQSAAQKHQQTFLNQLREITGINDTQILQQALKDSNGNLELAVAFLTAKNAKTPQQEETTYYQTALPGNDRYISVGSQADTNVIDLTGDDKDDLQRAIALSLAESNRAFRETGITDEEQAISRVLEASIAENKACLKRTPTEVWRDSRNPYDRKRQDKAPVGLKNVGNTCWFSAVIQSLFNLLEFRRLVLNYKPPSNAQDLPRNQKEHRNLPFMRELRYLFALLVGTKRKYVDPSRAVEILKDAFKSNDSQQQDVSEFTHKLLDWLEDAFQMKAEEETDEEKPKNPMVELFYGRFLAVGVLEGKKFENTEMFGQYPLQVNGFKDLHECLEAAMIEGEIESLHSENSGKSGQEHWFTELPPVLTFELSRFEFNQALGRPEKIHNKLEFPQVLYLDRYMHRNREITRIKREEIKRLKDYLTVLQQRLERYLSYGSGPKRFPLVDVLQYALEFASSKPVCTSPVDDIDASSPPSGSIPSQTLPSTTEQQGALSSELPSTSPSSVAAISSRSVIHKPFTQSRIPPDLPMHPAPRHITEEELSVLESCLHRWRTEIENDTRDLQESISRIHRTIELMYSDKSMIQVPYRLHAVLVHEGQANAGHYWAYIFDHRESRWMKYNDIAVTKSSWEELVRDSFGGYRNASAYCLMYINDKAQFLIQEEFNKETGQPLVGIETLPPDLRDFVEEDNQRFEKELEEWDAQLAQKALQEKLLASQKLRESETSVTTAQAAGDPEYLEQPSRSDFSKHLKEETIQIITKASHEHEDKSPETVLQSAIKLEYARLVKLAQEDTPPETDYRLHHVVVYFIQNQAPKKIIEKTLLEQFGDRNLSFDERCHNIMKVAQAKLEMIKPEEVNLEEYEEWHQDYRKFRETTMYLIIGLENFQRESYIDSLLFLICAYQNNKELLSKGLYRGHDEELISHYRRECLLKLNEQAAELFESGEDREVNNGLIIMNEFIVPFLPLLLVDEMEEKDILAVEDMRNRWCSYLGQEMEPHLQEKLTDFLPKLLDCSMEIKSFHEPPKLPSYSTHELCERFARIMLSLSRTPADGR
Outline: as §1

[4] = biological target: T3, USP28 (UniProt Q96RU2)
T3 sequence (whole entry): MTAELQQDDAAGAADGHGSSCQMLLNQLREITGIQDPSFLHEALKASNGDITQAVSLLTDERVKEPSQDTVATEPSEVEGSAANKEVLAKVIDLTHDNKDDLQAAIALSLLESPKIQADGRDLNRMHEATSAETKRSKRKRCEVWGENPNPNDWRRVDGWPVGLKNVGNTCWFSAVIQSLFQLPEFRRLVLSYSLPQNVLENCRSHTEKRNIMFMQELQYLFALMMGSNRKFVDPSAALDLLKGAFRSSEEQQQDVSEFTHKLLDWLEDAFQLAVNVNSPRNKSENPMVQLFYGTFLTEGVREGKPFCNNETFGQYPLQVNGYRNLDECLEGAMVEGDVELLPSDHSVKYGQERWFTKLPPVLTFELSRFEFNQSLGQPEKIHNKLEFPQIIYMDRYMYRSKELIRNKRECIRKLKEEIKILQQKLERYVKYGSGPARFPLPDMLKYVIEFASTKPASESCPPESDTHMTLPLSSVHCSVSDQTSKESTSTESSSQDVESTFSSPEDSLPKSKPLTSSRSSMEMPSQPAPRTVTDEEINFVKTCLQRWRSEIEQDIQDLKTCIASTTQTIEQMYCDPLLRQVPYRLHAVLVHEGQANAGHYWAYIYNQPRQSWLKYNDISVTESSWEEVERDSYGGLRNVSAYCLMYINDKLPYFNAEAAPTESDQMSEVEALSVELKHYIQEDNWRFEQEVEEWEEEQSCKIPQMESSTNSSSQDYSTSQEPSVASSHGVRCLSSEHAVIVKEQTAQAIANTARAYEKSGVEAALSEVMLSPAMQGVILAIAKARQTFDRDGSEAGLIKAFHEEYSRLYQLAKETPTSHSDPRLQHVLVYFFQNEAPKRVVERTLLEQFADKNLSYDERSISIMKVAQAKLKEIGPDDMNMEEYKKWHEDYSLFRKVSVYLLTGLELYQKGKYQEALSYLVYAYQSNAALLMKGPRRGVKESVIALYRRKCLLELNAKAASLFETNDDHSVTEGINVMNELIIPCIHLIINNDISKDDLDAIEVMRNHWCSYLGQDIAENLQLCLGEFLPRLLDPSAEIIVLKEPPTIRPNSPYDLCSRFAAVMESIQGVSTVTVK
Outline: as §1

Chain of USP24 (Q9UPU5 whole entry): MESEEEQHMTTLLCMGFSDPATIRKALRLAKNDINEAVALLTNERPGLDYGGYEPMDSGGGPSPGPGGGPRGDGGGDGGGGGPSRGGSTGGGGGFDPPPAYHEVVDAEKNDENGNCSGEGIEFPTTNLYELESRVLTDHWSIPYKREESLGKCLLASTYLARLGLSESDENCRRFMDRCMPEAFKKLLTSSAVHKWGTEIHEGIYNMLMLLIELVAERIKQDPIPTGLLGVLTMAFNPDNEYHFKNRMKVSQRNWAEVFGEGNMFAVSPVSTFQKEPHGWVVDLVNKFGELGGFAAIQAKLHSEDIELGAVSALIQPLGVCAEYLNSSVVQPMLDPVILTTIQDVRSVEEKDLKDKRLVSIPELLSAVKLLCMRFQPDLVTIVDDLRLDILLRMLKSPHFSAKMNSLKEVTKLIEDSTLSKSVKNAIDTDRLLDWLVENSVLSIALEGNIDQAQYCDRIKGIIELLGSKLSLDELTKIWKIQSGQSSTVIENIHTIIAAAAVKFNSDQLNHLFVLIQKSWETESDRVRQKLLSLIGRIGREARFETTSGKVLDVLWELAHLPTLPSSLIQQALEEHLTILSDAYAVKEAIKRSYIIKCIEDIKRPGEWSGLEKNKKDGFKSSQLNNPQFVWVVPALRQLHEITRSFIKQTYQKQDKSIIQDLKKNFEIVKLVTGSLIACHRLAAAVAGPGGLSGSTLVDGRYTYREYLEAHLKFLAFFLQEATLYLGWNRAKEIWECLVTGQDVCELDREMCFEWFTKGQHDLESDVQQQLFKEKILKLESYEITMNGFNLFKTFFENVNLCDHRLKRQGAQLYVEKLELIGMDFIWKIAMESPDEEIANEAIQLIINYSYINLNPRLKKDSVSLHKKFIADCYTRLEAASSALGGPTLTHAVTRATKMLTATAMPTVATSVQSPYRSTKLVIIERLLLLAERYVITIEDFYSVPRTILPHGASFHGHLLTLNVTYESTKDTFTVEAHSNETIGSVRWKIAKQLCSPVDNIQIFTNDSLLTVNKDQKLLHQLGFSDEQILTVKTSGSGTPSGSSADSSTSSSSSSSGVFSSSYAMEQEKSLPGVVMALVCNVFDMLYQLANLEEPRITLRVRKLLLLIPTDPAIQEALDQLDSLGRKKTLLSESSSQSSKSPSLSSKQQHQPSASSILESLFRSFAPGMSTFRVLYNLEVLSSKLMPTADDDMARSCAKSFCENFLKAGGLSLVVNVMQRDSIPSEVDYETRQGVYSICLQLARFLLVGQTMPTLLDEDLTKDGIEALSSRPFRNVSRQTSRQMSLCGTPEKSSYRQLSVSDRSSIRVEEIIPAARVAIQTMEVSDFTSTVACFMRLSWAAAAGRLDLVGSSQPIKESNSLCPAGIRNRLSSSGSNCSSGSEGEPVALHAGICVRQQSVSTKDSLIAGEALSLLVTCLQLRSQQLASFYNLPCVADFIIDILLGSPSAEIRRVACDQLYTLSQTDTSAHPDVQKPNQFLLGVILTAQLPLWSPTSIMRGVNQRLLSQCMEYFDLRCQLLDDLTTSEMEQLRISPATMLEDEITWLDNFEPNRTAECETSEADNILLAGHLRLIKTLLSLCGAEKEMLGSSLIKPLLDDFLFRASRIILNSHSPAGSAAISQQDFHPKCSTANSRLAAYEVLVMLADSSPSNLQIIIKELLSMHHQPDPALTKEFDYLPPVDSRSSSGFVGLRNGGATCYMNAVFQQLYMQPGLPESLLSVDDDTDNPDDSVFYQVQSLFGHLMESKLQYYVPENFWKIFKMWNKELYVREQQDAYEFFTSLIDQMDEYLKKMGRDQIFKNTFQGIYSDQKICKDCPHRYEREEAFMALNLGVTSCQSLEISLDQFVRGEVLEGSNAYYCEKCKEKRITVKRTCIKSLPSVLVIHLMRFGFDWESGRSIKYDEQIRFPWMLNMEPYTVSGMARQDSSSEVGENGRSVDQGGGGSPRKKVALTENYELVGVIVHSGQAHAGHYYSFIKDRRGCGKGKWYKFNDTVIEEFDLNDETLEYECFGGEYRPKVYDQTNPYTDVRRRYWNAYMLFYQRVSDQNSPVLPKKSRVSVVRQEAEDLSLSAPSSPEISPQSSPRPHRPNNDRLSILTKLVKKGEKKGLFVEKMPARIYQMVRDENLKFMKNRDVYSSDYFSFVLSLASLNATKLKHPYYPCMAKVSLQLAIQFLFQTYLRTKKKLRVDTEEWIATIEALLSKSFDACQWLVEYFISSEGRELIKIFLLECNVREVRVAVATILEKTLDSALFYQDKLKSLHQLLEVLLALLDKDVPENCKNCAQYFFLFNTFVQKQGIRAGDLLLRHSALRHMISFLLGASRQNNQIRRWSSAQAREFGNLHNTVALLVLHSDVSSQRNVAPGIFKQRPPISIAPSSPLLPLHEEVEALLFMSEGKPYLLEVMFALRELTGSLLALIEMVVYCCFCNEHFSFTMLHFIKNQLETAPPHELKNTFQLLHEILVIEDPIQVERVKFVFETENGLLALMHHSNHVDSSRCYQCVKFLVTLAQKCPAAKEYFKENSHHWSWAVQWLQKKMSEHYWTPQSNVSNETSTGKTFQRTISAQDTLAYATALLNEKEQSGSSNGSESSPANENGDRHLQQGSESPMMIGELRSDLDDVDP

Which “log2 ratio of Biotin-Ahx-Ub-VS probe labelling” value (from here on “log2 ratio”) [1] does the source give for Cc1ccccc1CN(C)C(=O)CCl here?
Its value is -0.829.

And the “log2 ratio” value [2]?
Its value is -1.38 (active).

And the “log2 ratio” value [3]?
Its value is -1.03 (active).

And the “log2 ratio” value [4]?
Its value is -1.35 (active).
